DRD3 agonist – D3 dopamine receptor (human) agonism | 410,000 compounds, 0.58% hits | AID 652048 | max activation, % | D3R DiscoveRx beta-arrestin cells, luminescence, 90 min; in the data active means max activation above about 30%; further: 0% is about no effect
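Cells at 1500/well, incubated overnight, then treated with pinned compounds (dopamine as control) for 90 min at 37 degrees C. DiscoveRx reagent added for 30 - 60 minutes at room temperature; luminescence read.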
D1 potentiator – potentiators of human D1 dopamine receptor; HEK293 TREx D1 cells, calcium flux, dopamine EC20 potentiation; potentiation, % at 10 µM; 360,000 compounds, 0.036% hits; in the data active means potentiation above about 30%; further: 0% is about no effect
D3 antag – blocks the human D3 dopamine receptor; D3R cells, DiscoveRx beta-arrestin luminescence, antagonist mode; hits give low values; max response, negative = inhibition, %; 360,000 compounds, 2.5% hits; in the data active means max response below about -50%; inconclusive means no clear call, values can overlap the other calls; further: on the % scale 0 is the no-effect control and ±100 the full control effect
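Cells expressing the human receptor were seeded at 1500 cells/well, incubated overnight at 37 degrees C in 5% CO2, then exposed to library compounds with dopamine controls for 90 minutes at 37 degrees C before luminescent detection.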
ERG Ets-DNA blk – ERG Ets/DNA interaction inhibition; fluorescence polarization, His-ERG Ets domain / labelled DNA; P11308; AID 624246; 370,000 compounds, 0.028% hits; Potency, µM (series often up to 76.9 µM), for the others: at the top dose FP activity, negative = inhibition, usual class: inhibitors; active means well fitted inhibition curve with a large enough effect in the polarisation, with a control signal flat; inconclusive means small, poorly fitted or top-dose-only effect, or effect the other way, or a change in a side signal; inactive means no such curve, though single readings can be large or run the other way; the % refers to the polarisation;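 further: polarization taken with two DNA probes labelled with fluorescein and Texas red; potency means the concentration at half of the fitted maximal effect; % of control where 0% means no effect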
Target sequence (P11308 whole entry, looked up, the tested form may be a part): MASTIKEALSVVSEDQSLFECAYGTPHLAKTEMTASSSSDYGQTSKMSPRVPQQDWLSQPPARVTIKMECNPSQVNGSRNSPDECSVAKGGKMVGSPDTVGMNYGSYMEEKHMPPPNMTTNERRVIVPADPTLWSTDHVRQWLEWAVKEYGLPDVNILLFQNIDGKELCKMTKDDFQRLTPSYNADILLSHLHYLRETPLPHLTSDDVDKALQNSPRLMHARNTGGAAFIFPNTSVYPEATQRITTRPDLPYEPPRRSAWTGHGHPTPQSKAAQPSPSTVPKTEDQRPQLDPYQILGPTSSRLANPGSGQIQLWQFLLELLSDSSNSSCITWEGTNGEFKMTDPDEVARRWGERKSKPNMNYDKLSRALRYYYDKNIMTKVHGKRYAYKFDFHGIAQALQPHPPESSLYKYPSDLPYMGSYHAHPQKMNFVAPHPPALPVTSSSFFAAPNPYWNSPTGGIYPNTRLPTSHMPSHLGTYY
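His-tagged ERG Ets domain (1 uM in the protein solution; 300mM KCl, 50mM Tris-HCl, 1mM EDTA, 1mM DTT, pH 7.5) received compound, then a probe mix of 5 nM fluorescein-DNA and 100nM Texas-615-DNA. Fluorescence polarization was read for both dyes.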
D1 ag – agonists of human D1 dopamine receptor; activation, % at 2 µM; HEK293 T-REx D1 cells, calcium flux, agonist mode; P21728; 360,000 compounds, 1% hits; in the data active means activation above about 30%; further: 0% is about no effect
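Tetracycline-induced HEK293 TREx D1 cells, force-coupled to calcium signalling, were dye-loaded with a no-wash calcium kit. Compound was pin-added after a 10 s baseline. Fluorescence was read kinetically at 1 cycle/s for 180 s, with calcium rises flagged as agonism.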
D1 antag – blocks dopamine activation of the human D1 receptor. activity change, negative = inhibition, % at 10 µM. 360,000 compounds, 3.2% hits. AID 504652. HEK293 TREx D1 cells, calcium flux, dopamine EC80; hits give low values; in the data active means activity change below about -30%; further: on the % scale 0 is the no-effect control and ±100 the full control effect
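Tetracycline-induced HEK293 Trex D1 cells, force-coupled to calcium, dye-loaded; compounds added and read 180 s, then EC80 dopamine added and calcium flux tracked kinetically another 180 s.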
An asterisk follows results filed as active; ? = inconclusive; . = not tested or not shown. Shown are actives, neighbours in structure and some others; about 6.1% of the full set was active somewhere.

SMILES	DRD3 agonist	D1 potentiator	D3 antag	ERG Ets-DNA blk	D1 ag	D1 antag
CCOC(=O)N1CCN(C(=O)C(C)SCc2ccccc2)CC1 (stereo not given)	15	.	24	.	.	.
O=C(Nc1ccc(-c2nc3cc(NC(=O)c4cccs4)ccc3o2)cc1)c1cccs1	5	.	-20	-2%	.	.
CC(C)(C)OC(=O)N1CCCC(C(=O)Nc2ccc(C(=O)N3CCCC3)cc2)C1 (stereo not given)	19	.	25	10%	.	.
Cc1cc(OCC(=O)NC(C)(C)C)ccc1Cl	3	-6	28	-8%	14	-11
O=C1N(CN2CCN(c3cccc(Cl)c3)CC2)c2ccccc2C12OCCCO2	-30	-6	-83*	0%	3	-15
Cc1ncc(C(=O)Nc2ccccc2)[nH]1	7	.	-10	0%	.	.
O=C(CCC(=O)Nc1cccc(Cl)c1)N/N=C/c1cc([N+](=O)[O-])ccc1O	-16	0	-62*	-12%	1	15
CC(=O)c1c(C)[nH]c(C(=O)Nc2ccc(Cl)cc2)c1C	-20	-9	1	8%	33*	-63*
O=C(Cn1ncc(N2CCOCC2)c(Cl)c1=O)c1ccc(Cl)cc1	-6	0	-6	4%	-1	.
CCOc1ccccc1N1CCN(C(=O)Cc2ccc(S(=O)(=O)N3CCOCC3)s2)CC1	1	-7	-7	10%	-1	-10
Cn1c(SCc2nnc(-c3ccccc3Br)o2)nc2sc3c(c2c1=O)CCC3	34*	4	27	.	6	-22
COc1ccc(C(NC(=O)C2CCN(CCCOc3ccccc3)CC2)c2ccccn2)cc1 (stereo not given)	-24	.	-110*	.	.	.
CN(C)c1ccc(NC(=O)Nc2ccc3snnc3c2)cc1	-6	-7	?	6%	16	-48*
Cc1cc2nc(-c3ccc(SCc4ccc(C#N)cc4)nc3)[nH]c2cc1C	-9	-11	-18	0%	-1	-43*
CCOC(=O)C1(CCOc2ccccc2)CCN(Cc2cccc(OC)c2O)CC1	-14	-7	-24	8%	13	-45*
O=C1NC[C@H](CCCCN2C[C@H](Cc3ccccc3)N(CCC3CCCCC3)C(=O)C2=O)N(CCC2CCCCC2)C1=O	-3	.	0	.	.	.
CN(C)c1cccc(C(=O)OCc2cc(=O)oc3cc(O)ccc23)c1	1	0	2	-6%	1	15
Cc1nc2ccc([N+](=O)[O-])cc2c(=O)n1Cc1ccc(F)cc1	7	-5	8	-3%	7	-32*
O=C(COC(=O)COc1ccccc1)Nc1cccc([N+](=O)[O-])c1	-5	0	3	0%	6	-34*
CC(=O)NC1CCCc2c1cnn2-c1ccc(C(C)(C)C)cc1 (stereo not given)	-7	-1	9	0%	0	-7
Cc1ccc(Nc2nc3nonc3nc2Nc2cccc(C(F)(F)F)c2)cc1Cl	-19	-3	.	-5%	14	-35*
COc1ccc(/C=N/NC(=O)C(C)n2nnc3ccccc32)cc1OC (stereo not given)	0	-7	-1	2%	0	-74*
CCCOc1ccc(/C=N/NC(=O)c2ccc3c(c2)OCO3)c(OCCC)c1	0	.	3	-4%	5	-42*
CC(C)(C)C(=O)/C(=C/c1ccncc1)n1cncn1	-10	5	-56*	7%	3	-2
COc1ccc(C(C)NC(=O)C2CCN(CCCc3ccccc3)CC2)cc1OC (stereo not given)	-3	.	-19	.	.	.
C=C1Cn2c(nnc2-c2ccc(Cl)cc2)S1	0	-10	13	-9%	1	-61*
COc1ccc(CN2CCCC(C(=O)N3CCc4ccccc4C3)C2)cc1OC (stereo not given)	-19	-2	-61*	-3%	1	-3

Compound activity from PubChem BioAssay.
